Screening results: PubChem BioAssay, National Center for Advancing Translational Sciences (NCATS)
Only some compounds are listed: those with a hit (about 11% of all), similar ones and a draw of the others.
ALDH1A1 inh – ALDH1A1 (human) enzyme inhibition; P00352; Purified ALDH1A1, NADH fluorescence, propionaldehyde substrate; Potency, µM (titrated, usually from 75.3 µM), for the others: at the top dose activity, negative = inhibition, hits mostly inhibitors; 220,000 tested, 7.3% active; AID 1030;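 note: potency is the fitted concentration of half-maximal effect; plate controls were no enzyme wells and a reference inhibitor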
HPGD block – HPGD (human) dehydrogenase inhibition | P15428 | purified HPGD, NADH fluorescence kinetic, PGE2 substrate | Potency, µM, for inactives: at the highest dose activity change, negative = inhibition, most hits filed as inhibitors | 150,000 tested, 4.3% active; note: potency is the fitted concentration of half-maximal effect
Target sequence (P15428 whole entry, looked up): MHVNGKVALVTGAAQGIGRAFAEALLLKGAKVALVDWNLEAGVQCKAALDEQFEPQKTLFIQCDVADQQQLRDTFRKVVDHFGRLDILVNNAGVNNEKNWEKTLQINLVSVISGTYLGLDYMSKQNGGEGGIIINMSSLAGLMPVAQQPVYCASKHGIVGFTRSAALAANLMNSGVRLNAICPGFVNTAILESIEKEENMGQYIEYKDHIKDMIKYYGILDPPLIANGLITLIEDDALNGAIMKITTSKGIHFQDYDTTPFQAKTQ
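20 nM HPGD preincubated 15 min at room temperature with compound in 50 mM Tris-HCl pH 8, 0.01% Tween 20. Started with 1 mM NAD+ and 30 uM prostaglandin E2; NADH fluorescence (360/450 nm) read 5 times over 30-s intervals, last minus first.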
PNC assembly inh – blocks assembly of the perinucleolar compartment. PC3M PTB-GFP, PNC prevalence imaging, 16 h; stronger effect = lower value. activity change (PNC), negative = inhibition, % at 10 µM. 140,000 tested, 3.1% active. AID 2417;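 active = readout at or below -70, meaning at least 70% loss of cells showing the perinucleolar compartment, a nuclear body marking cancer cells; inconclusive = readout between -30 and a set limit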;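 note: plate controls were DMSO wells for no effect and camptothecin positive control wells for full effect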
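Compounds are pinned in duplicate onto adhered PC3M cells stably expressing GFP-tagged PTB and incubated 16 h at 37 C. Cells are then fixed, nuclei stained with Hoechst, and PNC-positive cells counted.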
* = called active by the depositor; ? = inconclusive; · = no result shown; [ ] = dose if it differs, or a comment. Unless noted, calls come from the whole dose curve; as a rule, active = well fitted inhibition curve with a large enough effect (not every such curve was filed as active); inconclusive = small, poorly fitted or top-dose-only effect, or another doubt; inactive = no such curve, though single readings can be large or run the other way. Unless noted, % is set by controls: 0 for no effect and ±100 for the full control effect.

SMILES	ALDH1A1 inh	HPGD block	PNC assembly inh
COC1=CC(=O)OC(CCc2ccccc2)C1 (configuration not stated)	-9%	-6%	·
Cn1cnc([N+](=O)[O-])c1Sc1ccc([N+](=O)[O-])cc1	7.9µM*	·	·
COc1ccc(NC(=O)c2cc([N+](=O)[O-])ccc2N2CCNCC2)cc1	8.9µM*	·	·
Oc1c(Cl)c(Cl)c(Cl)c(Cl)c1Cl (tested in a mixture with another compound)	4%[13.5 µM]	·	·
C[C@@H]1[C@@H](C)N1C[C@H](O)Cn1ccnc1[N+](=O)[O-] (some centres not stated)	11%[13.5 µM]	-13%	·
O=C1CS[C@@H](c2ccccc2Cl)c2cc(Cl)ccc2N1	-9%	-20%	·
c1ccc(C[C@@H](c2ccccc2)N2CCCCC2)cc1	4%	-1%	·
N#CC(=Cc1ccc(O)c(O)c1)C(N)=S	0.79µM*	28µM*	·
COc1cc(C2SCC(=O)Nc3c2c(C)nn3-c2ccccc2)cc(OC)c1OC (configuration not stated)	2%	-18%	43
Cc1c2ccncc2c(C)c2c1[nH]c1ccccc12	?	-16%	-115*
CC(=O)OCC1=C(C(=O)O)N2C(=O)[C@@H](N)[C@@H]2SC1	-9%[20.9 µM]	-12%	·
COc1cc2occc2c2oc(=O)ccc12	-11%	-16%	20
N#Cc1ccc(CN2CC[C@@]3(CCCNC3)C2)cc1	-8%	-11%	·
CCOC(=O)Cn1c(=O)oc2cc(S(=O)(=O)NC3CCCc4ccccc43)ccc21 (configuration not stated)	?	?	20
CC(C)c1ccc(N2C(=O)NC(=O)/C(=C/C=C/c3ccco3)C2=O)cc1	-9%	3.2µM*	19
CN1Cc2c(ccc3c2OCO3)[C@@H]2[C@@H](O)Cc3cc4c(cc3[C@@H]21)OCO4	?	-2%	·
CCCCCc1nc2c(c(=O)c3ccccc3n2C)c(=O)n1C1CCCCCC1	3.5µM*	-1%	?
COc1ccc2c(c1OC)C(=O)O[C@@H]2C1c2cc3c(cc2CCN1C)OCO3 (some centres not stated)	3%	-2%	·
C/C(CC(c1ccccc1)c1c(O)c2ccccc2oc1=O)=N\NC(N)=S (configuration not stated)	?	?	-16
CCN1CCN(Cc2ccccc2C)CC1	-1%	-7%	-4
CCN(CC)C(=O)c1ccc(NC(=O)CCCSc2ccccc2)cc1	-6%	·	·
CC/C(=N\N1CCCCCC1)c1c(O)n(-c2ccccc2C)c(=O)[nH]c1=O	-15%	-8%	-95*
NC(=NCCCC(N)C(=O)O)N[N+](=O)[O-] (configuration not stated)	3%	-4%	·
Cc1cc(C=C2C(=O)N(C)C(=S)N(C)C2=O)c(C)n1-c1cccnc1	11µM*	10µM*	10
O=C1NC(=O)N(CCC2=CCCCC2)C(=O)/C1=C/c1ccc(O)cc1	0.79µM*	11µM*	-15
SMILES	ALDH1A1 inh	HPGD block	PNC assembly inh
Cc1cccc(-n2c(O)c(/C=C/C=Nc3ccccc3)c(=O)[nH]c2=O)c1	-12%	-21%	31
CN(C)c1ccc(C=C(C#N)C#N)cc1	28µM*	-5%	?
CNCCc1c[nH]c2ccc(O)cc12	2%	-5%	·
O=C1NC(=O)C(C(CC(=O)c2ccccc2)c2ccccc2)C(=O)N1 (configuration not stated)	0.1µM*	·	·
CCCC(C)C1(CC)C(=O)N=C(S)NC1=O (configuration not stated)	6%	-2%	·
CC(C)(C)OC(=O)N1CC[C@H]1COc1cnc[c]([Sn]([CH3])([CH3])[CH3])c1	3%[13.5 µM]	1%	·
Cc1ccc(-n2nc(C)c3c2OC(N)=C(C#N)C3c2cccs2)cc1 (configuration not stated)	13µM*	-13%	27
O=S(=O)(Nc1nccs1)c1ccc([As](=O)(O)O)cc1	-2%[13.5 µM]	-9%	·
CNC(=O)Oc1cccc(-c2cn3cc(OC(=O)NC)ccc3n2)c1	?	?	-7
CC1=C2C(=COC(C)C2C)C(=O)C(C(=O)O)=C1O (configuration not stated)	?	-5%	·
NCCCNCCCCNCCCNC(=O)Cc1ccc(O)cc1	6%[13.5 µM]	-1%	·
C=CCN1C(=O)NC(=O)/C(=C/c2ccoc2)C1=O	?	25µM*	43
O=C1NC(=O)N(Cc2ccccc2)C(=O)/C1=C\N1CCCc2ccccc21	-2%	?	?
c1ccc(C2CO2)cc1 (configuration not stated)	6%	-8%	·
CCCCCCCCCc1ccc(O)cc1	100µM*	-5%	·
O=C1NC(=O)C(=CN2CCc3ccccc32)C(=O)N1	11µM*	-20%	104
CC1/C=C/C=C/CC/C=C/C=C/C=C/C=C/C(OC2OC(C)C(O)C(N)C2O)CC2O[C@](O)(CC(O)C(O)CCC(O)CC(O)CC(O)CC(=O)OC(C)C(C)C1O)CC(O)C2C(=O)O (some centres not stated)	2%	-6%	·
N[C@@H](CP(=O)(O)O)C(=O)O	8%[13.5 µM]	-2%	·
C[C@H]1C[C@H](C)C(=O)[C@@H]([C@H](O)CC2CC(=O)NC(=O)C2)C1	0%	-8%	·
Nc1ccccc1C(=O)OCC(=O)N1CCc2ccccc21	?	?	-24
CN1C2CCC1CC(NC(=O)c1nn(C)c3ccccc13)C2 (configuration not stated)	-13%	-15%	·
[N-]=[N+]=CC(=O)CC[C@H](N)C(=O)O	3%[13.5 µM]	-5%	·
NCCNCCNCCNCCN	32µM*	-8%	·
COc1cc2c(cc1OC)[C@@H]1C(=O)c3ccc(OC)c(CC=C(C)C)c3OC1CO2 (some centres not stated)	?	-28%	·
CN(C(=O)Cc1ccc(Cl)c(Cl)c1)[C@@H](CN1CCCC1)c1cccc(OCC(=O)O)c1	2%	-7%	·
CN1C(=O)C(O)N=C(c2ccccc2)c2cc(Cl)ccc21 (configuration not stated)	6%	-2%	·
C[N+](C)(C)CC(=O)[O-]	-2%	-5%	·
COC(=O)C(c1ccccc1)C1CCCCN1 (configuration not stated)	?	-5%	·
CCc1ccc(/C=C(/C#N)C(N)=S)cc1	32µM*	32µM*	42
Nc1cccc(Cl)c1	?	-4%	·
